Paper PMC11995724, “Antibiotic target discovery by integrated phenotypic and activity-based profiling of electrophilic fragments” (Cell chemical biology, 2025)
Among all 3,200 compounds or so, about 75 (2%) showed an effect of 50% or more. The entries come from a sample that favours strong results as a whole.

What follows are compounds tested on T1, S. aureus MSSA476. Conditions: relative growth, OD600, TSB; 25 µM; inhibitor.
T1 construct: MSSA476
Design: species or system S. aureus MSSA476 (TSB) or V. cholerae SAD30 (LB); 384-well bacterial growth screen at 25 uM, OD600 relative to DMSO control

Row | Structure (SMILES) | % of control remaining [%]
1 | Cc1c(C#N)c(NC(=O)CCl)n(Cc2cccs2)c1C [4-C04, 2-chloro-N-{3-cyano-4,5-dimethyl-1-[(thiophen-2-yl)methyl]-1H-pyrrol-2-yl}acetamide] | 108.623
2 | O=C1CCc2cc(C(=O)CCl)ccc2N1 [10-M03, 6-(2-chloroacetyl)-1,2,3,4-tetrahydroquinolin-2-one] | 83.125
3 | Cc1ccc(-n2c(C)cc(C(=O)CCl)c2C)cc1C [10-B14, 2-chloro-1-[1-(3,4-dimethylphenyl)-2,5-dimethyl-1H-pyrrol-3-yl]ethan-1-one] | 1.25
4 | COc1cc(Cl)c(C)cc1N1C(=O)C=CC1=O [10-B15, 1-(4-chloro-2-methoxy-5-methylphenyl)-2,5-dihydro-1H-pyrrole-2,5-dione] | 91.875
5 | CC(=O)NCCc1ccc(C(=O)CCl)s1 [10-P03, N-{2-[5-(2-chloroacetyl)thiophen-2-yl]ethyl}acetamide] | 143.125
6 | O=C1C=CC(=O)N1CCc1ccccc1F [10-G03, 1-[2-(2-fluorophenyl)ethyl]-2,5-dihydro-1H-pyrrole-2,5-dione] | 4.375
7 | O=C(CCl)N1c2ccccc2SCC1c1ccccc1 (stereo not drawn) [4-M18, 2-chloro-1-(3-phenyl-3,4-dihydro-2H-1,4-benzothiazin-4-yl)ethan-1-one] | 9.528
8 | O=CN1CCc2cc(C(=O)CCl)ccc21 [10-K20, 5-(2-chloroacetyl)-2,3-dihydro-1H-indole-1-carbaldehyde] | 102.813
9 | C=CC(=O)N1CCCN(C(=O)c2ccc(OC)cc2)CC1 [3-A21, 1-[4-(4-methoxybenzoyl)-1,4-diazepan-1-yl]prop-2-en-1-one] | 128.864
10 | COc1ccc(CNC(=O)CCl)cc1OC [5-O11, 2-chloro-N-[(3,4-dimethoxyphenyl)methyl]acetamide] | 81.6029
11 | Cc1ccc(C2CC(c3cccs3)=NN2C(=O)CCl)cc1 (stereo not drawn) [4-I22, 2-chloro-1-[5-(4-methylphenyl)-3-(thiophen-2-yl)-4,5-dihydro-1H-pyrazol-1-yl]ethan-1-one] | 118.533
12 | Cn1cccc1C(=O)CCl [10-B04, 2-chloro-1-(1-methyl-1H-pyrrol-2-yl)ethan-1-one] | 122.188
